# Only some compounds are listed: those with a hit (about 3.6% of all), similar ones and a draw of the others.
# PTEN del growth = growth suppression of PTEN-null HCT116, primary screen, cell-based, CellTiter-Glo | viability, % at 10 µM | HCT116 PTEN-null viability, 60 h; hits give low values | 140,000 compounds, 1.2% hits | AID 827, 2007;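 active = viability at or below a set limit, 4 SD under the median of all tested compounds, cut at about 3.7% in these data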;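 also: PTEN knockout HCT116 line with beta catenin targeted HCT116 as companion control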
# HCT116 bCat-KO = primary screen for growth suppressors in beta-catenin knockout HCT116 cells (colon tumor, human); HCT116 beta-catenin knockout viability, CellTiter-Glo, 60 h; hits give low values; viability, % at 10 µM; 140,000 compounds, 1.5% hits; AID 818, 2007;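 active = viability at or under a set limit, the compound median less 4 SD, cut at about 6% in these data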;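 also: 0% = Hyamine 1622 control at 20 µM and 100% = untreated cell control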
# DAT uptake mod = changed hDAT dopamine uptake under cocaine IC80, either direction, primary screen, cocaine antagonist project, cell-based, LLC-PK1 hDAT, [14C]-dopamine uptake, MLSMR | 110,000 compounds, 1.3% hits | B-score at 10 µM | LLC-PK1 hDAT cells, [14C]-dopamine uptake with cocaine IC80; actives deviate in either direction | AID 449768, 2010 | Sodium-dependent dopamine transporter (Homo sapiens), Q01959;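 active = Z score or B-score, a plate-position-corrected score, falls beyond the plate's 99.7% confidence bounds, in either direction; inactive = both scores lie inside the 99.7% bounds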;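 also: scored against the spread of the other compound wells on the same plate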
# Target sequence (Q01959 whole entry, looked up): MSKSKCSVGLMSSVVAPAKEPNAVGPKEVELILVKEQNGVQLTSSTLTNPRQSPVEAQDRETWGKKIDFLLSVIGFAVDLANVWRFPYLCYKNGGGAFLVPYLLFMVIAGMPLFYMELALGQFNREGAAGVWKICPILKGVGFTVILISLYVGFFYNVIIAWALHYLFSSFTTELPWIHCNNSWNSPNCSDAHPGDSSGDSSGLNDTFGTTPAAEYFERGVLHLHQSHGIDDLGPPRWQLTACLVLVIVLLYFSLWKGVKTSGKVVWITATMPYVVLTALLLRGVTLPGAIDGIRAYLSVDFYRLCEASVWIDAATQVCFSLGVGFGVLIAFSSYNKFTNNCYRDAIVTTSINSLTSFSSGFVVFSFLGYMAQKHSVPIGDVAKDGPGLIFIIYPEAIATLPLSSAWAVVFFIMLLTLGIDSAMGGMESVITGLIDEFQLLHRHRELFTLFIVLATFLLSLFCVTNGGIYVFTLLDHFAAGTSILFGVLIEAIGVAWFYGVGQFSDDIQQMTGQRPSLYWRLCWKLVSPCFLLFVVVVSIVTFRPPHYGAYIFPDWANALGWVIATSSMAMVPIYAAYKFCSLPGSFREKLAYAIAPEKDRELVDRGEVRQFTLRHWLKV
# WT yeast gro inh = growth inhibition of WT strain, primary screen, mitochondrial fusion inhibitor project, WT and mutant strains, chemical genetic. mitochondrial fusion phenotypic screen. 190,000 compounds, 2.1% hits. inhibition, % at 10 µM; in the data active = inhibition above about 58%; tested in S. cerevisiae
# Starred values were filed as active, the others as inactive; x = no result shown.
SMILES,PTEN del growth,HCT116 bCat-KO,DAT uptake mod,WT yeast gro inh
Cc1ccc(-c2cc(C(F)F)n3ncc(C(=O)N4CCc5ccccc5C4)c3n2)cc1,x,x,x,77*
COCCn1nnnc1C(c1cccs1)N1CCN2CCCC2C1 (centres undefined),x,x,x,-5
Cc1ccc(S(=O)(=O)N2CCOCC2)cc1C(=O)N1C(=O)c2cccc(N)c2C1=O,102,100,-6.5*,-1
Cn1cccc1Cc1nnc(SCC(=O)Nc2ccc(F)cc2)n1CCc1ccccc1,61,78,-1.1,-8
Cc1ccc(S(=O)(=O)/C(=C\N(C)C)c2cnc(Cl)s2)cc1,x,x,x,-2
CC1=CN2C(=N)/C(=C/c3ccc(Sc4ccc(C)cc4)o3)C(=O)N=C2S1,79,82,x,77*
Clc1ccccc1CN1CCN(/N=C/c2ccncc2)CC1,x,x,x,41
O=C(c1ccccc1)c1cc(Cl)ccc1N1C(=O)C=CC1=O,x,x,x,85*
O=C(N/N=C/c1sc2ccccc2c1O)c1ccccc1,3.7*,4.0*,x,-3
C=C1CCN([C@@H](CC(C)C)C(=O)N2CCCC2)S(=O)(=O)c2ccccc21,x,x,0.12,x
Cc1ccc2c(c1)c1c3n2CCN=C3CCC1,85,94,-0.13,0
O=C(Cn1nnc(-c2ccncc2)n1)N1CCc2ccccc21,84,90,-0.26,-7
COCc1nnc(SCC(=O)Nc2cccc(Cl)c2C)n1-c1ccccc1,92,94,0.06,8
O=C(NC1CCCCC1)c1sc(=S)n2c1[nH]c(=O)c1ccccc12,80,90,0.096,64*
O=C(CSc1nnc(-c2ccco2)o1)c1ccc[nH]1,x,x,x,2
Nc1ccc(S(=O)(=O)N2CCCc3ccccc32)cc1,90,83,2.3*,15
C/C(=N/NC(=O)c1ccc2c(c1)OCO2)c1ccc(Br)s1,x,x,x,6
C=CCn1c(C)c(C(C)=O)c(N2CCN(C(c3ccccc3)c3ccccc3)CC2)nc1=S,x,x,x,72*
CC(=O)c1cccc(N(CC(=O)Nc2cc(C)cc(C)c2)S(C)(=O)=O)c1,x,x,x,-11
O=C(CCS(=O)(=O)c1ccccc1)Nc1nc2c(s1)COc1ccccc1-2,1.8*,3.1*,-0.0042,-23
Cc1c(CCOC(=O)C23CC4CC(CC(C4)C2)C3)sc[n+]1Cc1ccccc1,78,76,x,-3
CC(C)(C)c1ccccc1OCCOCCN1CCCCCC1,x,x,x,68*
CSc1ccc(CN2CCC(CO)(Cc3ccc(Cl)cc3)CC2)cc1,x,x,x,67*
CSCCC(NS(=O)(=O)c1ccc(Cl)cc1)C(=O)OCC(=O)NC1CC1 (centres undefined),92,91,-1.3,-8
CCOC(=O)c1cnc(-n2nc(C)cc2C)nc1Nc1ccc(OC)cc1,67,55,-0.35,44
SMILES,PTEN del growth,HCT116 bCat-KO,DAT uptake mod,WT yeast gro inh
Cc1cc(C(=O)c2ccc(Cl)cc2)c(NC(=O)CCl)s1,1.8*,4.2*,x,-3
O=C(Nc1ccc(N2CCCC2)c(Cl)c1)c1ccco1,96,89,0.42,10
CC(=O)N1CCN(c2ccc(OC[C@H]3CO[C@](Cn4ccnc4)(c4ccc(Cl)cc4Cl)O3)cc2)CC1,47,44,3.8*,-45
Cc1cccc2sc(N(CCCN(C)C)C(=O)CN3C(=O)c4ccccc4C3=O)nc12,x,x,x,38
COc1ccc(C(C)=O)cc1CSc1nc2ccccc2c(=O)n1-c1cccc(C)c1,7,34,x,65*
COc1ccc(Nc2nc(NC(C)(C)C)nc(N3CCCC3)n2)c(OC)c1,76,69,1.8,84*
CCOc1cccc2sc(N(CCN(C)C)C(=O)c3ccc(Br)s3)nc12,x,x,x,1
CCc1ccccc1NC(=O)CN(C)C(=O)Cn1ncc(Cl)c(Cl)c1=O,1.8*,1.8*,x,3
CSCCC(NS(=O)(=O)c1ccc(Cl)cc1)C(=O)OCC(=O)NC1CCCCC1 (centres undefined),88,84,3.2*,-8
Oc1ccc(CN2CCN(c3ccccc3)CC2)c2cccnc12,2.8*,3.0*,-0.014,-11
O=C(NCc1ccccn1)c1ccc(COc2ccc(Cl)cc2)o1,6,4.3*,0.43,10
CC1(C)Cc2c(C#N)c(N3CCN(C(=O)c4ccco4)CC3)nc(-c3ccco3)c2CS1,74,85,-0.082,16

# High-throughput results from PubChem.
